Laboratory results published in PubChem BioAssay (NCI).
The panel holds about 83,000 compounds, 20% with a hit somewhere; the sample as a whole holds those more often.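 Step 1: grow cells in 96-well plates. Step 2: add test compound at a single concentration. Step 3: incubate 48 h. Step 4: record percent growth.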 Unmarked numbers belong to inactive results. Active and inactive are the calls of the source. How the source made its calls: active means growth percent below 10; inactive means the rest.

The compounds below were run on MDA-MB-468 breast (assay: NCI-60 one-dose screen, 48 h (100 = growth as untreated, 0 = no growth, -100 = all killed)). Settings: 10 µM unless noted.

SMILES	growth
Cc1ccc(-n2c(-c3ccccc3)c(-c3ccccc3)c3c(SCC(=O)n4[nH]c(N)cc4=O)ncnc32)cc1	91.8%
NC(CSC(c1ccccc1)(c1ccccc1)c1ccc(F)cc1)C(=O)O (stereo not given)	-41% (active)
Cc1ccc2c(n1)C(=O)C(Cl)=C(Nc1cc(C(F)(F)F)cc(C(F)(F)F)c1)C2=O	32.5%
COc1ccc(/C=C2\Oc3cc(OCCCN4CCCC4)ccc3C2=O)c(OC)c1	62%
CC(=O)c1cc(C(=O)c2ccc(Br)cc2)n2cc(C)cc(C)c12	89.3%
C/C(=C\c1ccc([N+](=O)[O-])cc1)C(=O)O	116%
CN(CCO)c1ccc(N2Cc3ccccc3OC3=C2C(=O)c2c(O)ccc(O)c2C3=O)cn1	-64.7% (active)
CCN(CC)CCCNc1cccc2c(SCc3ccccc3)ccnc12	88.3%
CC(C)[C@@H]1CC[C@]2(CO2)[C@@H]2C(=O)OCC(C(=O)O)=C[C@H]21	7.72% (active)
CCSc1nc2scc(C)c2c(=O)[nH]1	110%
N#Cc1cnc2ccc(-c3cnc4[nH]ncc4c3)cc2c1N1CCc2cc(F)c(Cl)cc21	-19.8% (active)
Cn1[nH]cc(/C=N/C(N)=O)c1=O	119%
CNC(=O)c1cc(Oc2ccc3nc(NC(=O)c4ccc5ncccc5c4)sc3c2)ccn1	73.7%
O=C(/C=C(/C=C/c1coc2ccccc12)OB(F)F)/C=C/c1coc2ccccc12	112%
O=C(CSc1nc2sc3c(c2c(=O)n1-c1ccc(Cl)cc1)CCCC3)N/N=C/c1ccc(F)cc1	129%
O=S(=O)(NCCCNc1nccc(-c2c(-c3cccc(O)c3)nc3occn23)n1)c1ccc(F)cc1	100%
O=C(/C=C/c1cccnc1)c1ccccc1	99.2%
COc1ccc(C2C3=C(COC3=O)N(CCO)c3cc(OC)c(OC)cc32)cc1 (stereo not given)	110%
CN(C)CCSC1=Nc2ccc(Cl)cc2C(c2ccccc2Cl)N(C)C1 (stereo not given)	58.4%
O=[N+]([O-])c1cccc(N=Cc2ccc3c(c2)OCO3)c1	103%

SMILES	growth
CCCCC1=c2c([nH]c3ccc(OC)cc23)=NC2C=CC=NC12 (stereo not given)	-23.5% (active)
Cc1ccc(-c2nc3nc(-c4ccc(Br)cc4)nc(N4CCCNCC4)c3o2)cc1	-65% (active)
Nc1[nH]n2cc(-c3ccccc3)nc2c1N=Nc1ccc(S(N)(=O)=O)cc1	32.6%
O=C1CC(=O)N(c2ccccc2)O1	105%
COc1cc2c(cc1-c1c(C)noc1C)ncc1nc(CN3CCOCC3)n([C@H](C)COC(F)F)c12	29.6%
Nc1ccc(Sc2ccc3c4c2cccc4c(=O)n2c4ccccc4nc32)cc1	43.5%
CCc1c2c(nc3ccc(OCc4ccc(B(O)O)cc4)cc13)-c1cc3c(c(=O)n1C2)COC(=O)[C@]3(O)CC	-48.4% (active)
CN(C)CCCNc1c2ccc(Cl)cc2nc2c1oc1ccc(Cl)cc12	36.4%
O=C(Nc1ccc(Nc2ccncc2)cc1)c1ccc(Nc2ccnc3ccc([N+](=O)[O-])cc23)cc1[N+](=O)[O-]	21.7%
COc1ccc(-c2nc3ccc(-c4nc5ccc(N6CCN(C)CC6)cc5[nH]4)cc3[nH]2)cc1OC	-30.1% (active)
COc1cccc(-c2nc3sccn3c2-c2ccnc(NCCCNS(=O)(=O)c3ccccc3)c2)c1	1.62% (active)
COc1ccc(Nc2ccnc(N3CCN(c4ccnc5cc(Cl)ccc45)CC3)n2)cc1	-16% (active)
COc1ccc(NC(=O)CSc2nc3ccccc3c(=O)n2CCc2ccccc2)cc1	87.7%
COc1cc(/C=C2\COc3ccc(-c4ccccc4)cc3C2=O)cc(OC)c1	69.3%
CCNCCOc1ccc(/C(=C(/CC)c2ccc(Cl)cc2)c2ccc(OCCCN(C)C)cc2)cc1	-87% (active)
CN(C)C/C=C/C(=O)Nc1cc2c(Nc3ccc(F)c(Cl)c3F)ncnc2cc1OCCOC(F)F	-40.8% (active)
COc1ccc(-c2cc(-c3cccc4ccccc34)n3c(n2)nc2ccccc23)cc1OC	63.2%
Cc1nn(C)c2ncnc(Nc3ccccc3Br)c12	107%
CNC(=O)c1cc(Oc2ccc3nc(Nc4ccc(Cl)c(C(F)(F)F)c4)ccc3c2)ccn1	45.3%
COc1ccc(C2=NOC(CC(=O)N(CCO)CCO)C2)cc1OC1CCCC1 (stereo not given)	90.2%
